Where two headings read alike, the source gives them in different places.
Columns and labels:
[1] = system: FLT1; conditions: concentration: 1 μM, replicates: in singlicate; n = 1
[2] = system: FLT3-autoinhibited; conditions: concentration: 1 μM, replicates: in singlicate; n = 1
[3] = system: FLT3; conditions: concentration: 1 μM, replicates: in singlicate; n = 1
[4] = system: FLT4; conditions: concentration: 1 μM, replicates: in singlicate; n = 1
[5] = system: FRK; conditions: concentration: 1 μM, replicates: in singlicate; n = 1
[6] = system: FYN; conditions: concentration: 1 μM, replicates: in singlicate; n = 1
[7] = system: GAK; conditions: concentration: 1 μM, replicates: in singlicate; n = 1
[8] = system: T1, GCN2(Kin.Dom.2,S808G); conditions: concentration: 1 μM, replicates: in singlicate; n = 1
T1 construct: gene EIF2AK4

[9] = system: GRK1; conditions: concentration: 1 μM, replicates: in singlicate; n = 1
[10] = system: T2, GRK2; conditions: concentration: 1 μM, replicates: in singlicate; n = 1
T2 construct: gene ADRBK1

[11] = system: T3, GRK3; conditions: concentration: 1 μM, replicates: in singlicate; n = 1
T3 construct: gene ADRBK2

[12] = system: GRK4; conditions: concentration: 1 μM, replicates: in singlicate; n = 1
[13] = system: GRK7; conditions: concentration: 1 μM, replicates: in singlicate; n = 1
[14] = system: GSK3A; conditions: concentration: 1 μM, replicates: in singlicate; n = 1
[15] = system: GSK3B; conditions: n = 1
[16] = system: T4, HASPIN; conditions: concentration: 1 μM, replicates: in singlicate; n = 1
T4 construct: gene GSG2

[17] = system: HCK; conditions: concentration: 1 μM, replicates: in singlicate; n = 1
[18] = system: HIPK1; conditions: concentration: 1 μM, replicates: in singlicate; n = 1
[19] = system: HIPK2; conditions: concentration: 1 μM, replicates: in singlicate; n = 1
[20] = system: HIPK3; conditions: concentration: 1 μM, replicates: in singlicate; n = 1
[21] = concentration: 1 μM, replicates: in singlicate
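Further: KINOMEscan kinase panel screen.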

`Cn1cnc2c(N)ncnc21` [SKF-97623] was tested, and the “%Inh” value [1] was 0%, the “%Inh” value [2] was 100% and the “%Inh” value [3] was 0%. For the same compound, the “%Inh” value [4] was 0%, the “%Inh” value [5] was 0% and the “%Inh” value [6] was 0%. For the same compound, the “%Inh” value [7] was 0%, the “%Inh” value [8] was 27% and the “%Inh” value [9] was 0%. The “%Inh” value [10] was 29%, the “%Inh” value [11] was 26% and the “%Inh” value [12] was 21%. For the same compound, the “%Inh” value [13] was 0%, the “%Inh” value [14] was 0% and the “%Inh” value [15, 21] was 0%. The “%Inh” value [16] was 0%, the “%Inh” value [17] was 0% and the “%Inh” value [18] was 0%. For the same compound, the “%Inh” value [19] was 11% and the “%Inh” value [20] was 0%.

For `O=C(Nc1n[nH]c2nc(-c3cccs3)c(Br)cc12)C1CC1` [SB-735297], the “%Inh” value [1] was 8%, the “%Inh” value [2] was 19% and the “%Inh” value [3] was 81%. For the same compound, the “%Inh” value [4] was 0%, the “%Inh” value [5] was 0% and the “%Inh” value [6] was 0%. The “%Inh” value [7] was 0%, the “%Inh” value [8] was 0% and the “%Inh” value [9] was 10%. For the same compound, the “%Inh” value [10] was 0%, the “%Inh” value [11] was 0% and the “%Inh” value [12] was 0%. The “%Inh” value [13] was 17%, the “%Inh” value [14] was 93.8% and the “%Inh” value ([15]; 1 µM) was 52%. For the same compound, the “%Inh” value [16] was 0%, the “%Inh” value [17] was 0% and the “%Inh” value [18] was 27%. For the same compound, the “%Inh” value [19] was 58% and the “%Inh” value [20] was 11%.

`CNc1nc(-c2ccc3c(N)n[nH]c3c2)cc(N2C[C@@H](C(=O)Nc3ccccc3)CC[C@H]2C)n1` [GSK2298859] was tested, and the “%Inh” value [1] was 35%, the “%Inh” value [2] was 0% and the “%Inh” value [3] was 0%. The “%Inh” value [4] was 12%, the “%Inh” value [5] was 0% and the “%Inh” value [6] was 2%. The “%Inh” value [7] was 0%, the “%Inh” value [8] was 0% and the “%Inh” value [9] was 100%. For the same compound, the “%Inh” value [10] was 0%, the “%Inh” value [11] was 0% and the “%Inh” value [12] was 0%. The “%Inh” value [13] was 0%, the “%Inh” value [14] was 26% and the “%Inh” value [15, 21] was 0%. For the same compound, the “%Inh” value [16] was 13%, the “%Inh” value [17] was 0% and the “%Inh” value [18] was 0%. For the same compound, the “%Inh” value [19] was 0% and the “%Inh” value [20] was 1%.

For `CNC(=O)c1ccc(C)c(-n2c(C)cc(OCc3ccc(F)cc3F)c(Br)c2=O)c1`, the “%Inh” value [1] was 2%, the “%Inh” value [2] was 0% and the “%Inh” value [3] was 0%. The “%Inh” value [4] was 0%, the “%Inh” value [5] was 0% and the “%Inh” value [6] was 0%. The “%Inh” value [7] was 0%, the “%Inh” value [8] was 0% and the “%Inh” value [9] was 0%. The “%Inh” value [10] was 4%, the “%Inh” value [11] was 0% and the “%Inh” value [12] was 2%. For the same compound, the “%Inh” value [13] was 0%, the “%Inh” value [14] was 0% and the “%Inh” value [15, 21] was 0%. For the same compound, the “%Inh” value [16] was 18%, the “%Inh” value [17] was 0% and the “%Inh” value [18] was 0%. For the same compound, the “%Inh” value [19] was 0% and the “%Inh” value [20] was 0%.

With `COc1ccc(Nc2nccc(N3CCC(NC(=O)C(C)c4ccc(Cl)cc4)C3)n2)cc1` (centres unmarked) [GSK1379735] the “%Inh” value [1] was 21%, the “%Inh” value [2] was 5% and the “%Inh” value [3] was 10%. For the same compound, the “%Inh” value [4] was 5%, the “%Inh” value [5] was 0% and the “%Inh” value [6] was 15%. For the same compound, the “%Inh” value [7] was 11%, the “%Inh” value [8] was 9% and the “%Inh” value [9] was 7%. For the same compound, the “%Inh” value [10] was 0%, the “%Inh” value [11] was 20% and the “%Inh” value [12] was 31%. The “%Inh” value [13] was 0%, the “%Inh” value [14] was 34% and the “%Inh” value [15, 21] was 0%. The “%Inh” value [16] was 13%, the “%Inh” value [17] was 0% and the “%Inh” value [18] was 0%. The “%Inh” value [19] was 0% and the “%Inh” value [20] was 4%.

In the case of `COC(=O)C(NC(=O)NC1CCN(c2ccnc(Nc3ccc(F)cc3)n2)C1)c1ccccc1` (centres unmarked) [GSK1379712], the “%Inh” value [1] was 14%, the “%Inh” value [2] was 8% and the “%Inh” value [3] was 0%. The “%Inh” value [4] was 0%, the “%Inh” value [5] was 0% and the “%Inh” value [6] was 31%. The “%Inh” value [7] was 0%, the “%Inh” value [8] was 2% and the “%Inh” value [9] was 0%. The “%Inh” value [10] was 4%, the “%Inh” value [11] was 18% and the “%Inh” value [12] was 0%. The “%Inh” value [13] was 0%, the “%Inh” value [14] was 16% and the “%Inh” value [15, 21] was 4%. For the same compound, the “%Inh” value [16] was 0%, the “%Inh” value [17] was 0% and the “%Inh” value [18] was 12%. For the same compound, the “%Inh” value [19] was 0% and the “%Inh” value [20] was 48%.

`CNCc1ccc2nc(NC(=O)c3ccc(C(C)(C)C)cc3)cn2c1` was tested, and the “%Inh” value [1] was 27%, the “%Inh” value [2] was 19% and the “%Inh” value [3] was 66%. For the same compound, the “%Inh” value [4] was 29%, the “%Inh” value [5] was 1% and the “%Inh” value [6] was 6%. For the same compound, the “%Inh” value [7] was 5%, the “%Inh” value [8] was 0% and the “%Inh” value [9] was 13%. The “%Inh” value [10] was 39%, the “%Inh” value [11] was 36% and the “%Inh” value [12] was 0%. The “%Inh” value [13] was 10%, the “%Inh” value [14] was 3% and the “%Inh” value [15, 21] was 11%. The “%Inh” value [16] was 5%, the “%Inh” value [17] was 3% and the “%Inh” value [18] was 17%. The “%Inh” value [19] was 13% and the “%Inh” value [20] was 17%.

`COc1ccc(Nc2nccc(-c3ccc(NC(=O)c4cc5cc(F)ccc5[nH]4)cc3)n2)cc1` [GSK1229496] was tested, and the “%Inh” value [1] was 4%, the “%Inh” value [2] was 0% and the “%Inh” value [3] was 0%. The “%Inh” value [4] was 9%, the “%Inh” value [5] was 0% and the “%Inh” value [6] was 0%. The “%Inh” value [7] was 0%, the “%Inh” value [8] was 0% and the “%Inh” value [9] was 3%. The “%Inh” value [10] was 9%, the “%Inh” value [11] was 22% and the “%Inh” value [12] was 0%. The “%Inh” value [13] was 0%, the “%Inh” value [14] was 0% and the “%Inh” value [15, 21] was 0%. The “%Inh” value [16] was 41%, the “%Inh” value [17] was 0% and the “%Inh” value [18] was 0%. For the same compound, the “%Inh” value [19] was 0% and the “%Inh” value [20] was 0%.

For `Cc1nccc(-c2c(-c3ccc(F)cc3)ncn2CCCN2CCOCC2)n1.Cl` [SB-282975], the “%Inh” value [1] was 21%, the “%Inh” value [2] was 19% and the “%Inh” value [3] was 6%. For the same compound, the “%Inh” value [4] was 23%, the “%Inh” value [5] was 2% and the “%Inh” value [6] was 9%. The “%Inh” value [7] was 9%, the “%Inh” value [8] was 0% and the “%Inh” value [9] was 78%. The “%Inh” value [10] was 0%, the “%Inh” value [11] was 34% and the “%Inh” value [12] was 0%. The “%Inh” value [13] was 23%, the “%Inh” value [14] was 23% and the “%Inh” value [15, 21] was 17%. The “%Inh” value [16] was 23%, the “%Inh” value [17] was 8% and the “%Inh” value [18] was 0%. For the same compound, the “%Inh” value [19] was 0% and the “%Inh” value [20] was 14%.

In the case of `CCn1c(-c2c(N)noc2C)nc2cnccc21` [SB-737856], the “%Inh” value [1] was 20%, the “%Inh” value [2] was 0% and the “%Inh” value [3] was 0%. The “%Inh” value [4] was 0%, the “%Inh” value [5] was 11% and the “%Inh” value [6] was 3%. The “%Inh” value [7] was 21%, the “%Inh” value [8] was 7% and the “%Inh” value [9] was 0%. For the same compound, the “%Inh” value [10] was 0%, the “%Inh” value [11] was 42% and the “%Inh” value [12] was 6%. The “%Inh” value [13] was 0%, the “%Inh” value [14] was 0% and the “%Inh” value [15, 21] was 2%. For the same compound, the “%Inh” value [16] was 0%, the “%Inh” value [17] was 0% and the “%Inh” value [18] was 0%. For the same compound, the “%Inh” value [19] was 0% and the “%Inh” value [20] was 0%.

From article PMC5540273 (PLoS ONE, 2017)
